# Assay results reported in PubChem BioAssay (NCATS).
# Results filed as inconclusive are left out. Unmarked numbers belong to inactive results. Activity calls are given as the source filed them. The call rests on the fitted dose curve; in most records, active means well fitted curve in the direction sought with a large enough effect; inconclusive means small, poorly fitted or top-dose-only effect, or another doubt; inactive means no such curve, though single readings can be large; an effect the other way counts as inactive or inconclusive.
# Assay: BET inhibitor-based combinations targeting novel dependencies in MECOM-rearranged (r) AML: HNT-34 cell line (AID 2202234); further: nearly all actives have a fitted effect of over 35% in size; further: potency means the concentration at half of the fitted maximal effect;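 on viability (% of control): plate controls were vehicle wells for no effect and cell-free wells for full effect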
# Conditions: HNT-34 AML viability, CellTiter-Glo luminescence, 48 h; series mostly up to 46 µM; viability (% of control): at the top concentration
# Summary of the method: (§1)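 Seeding density was 500 cells/well, and drug exposure lasted 48 hr under standard culture conditions. Read-out used CellTiter-Glo reagent with a 15 min room-temperature incubation before luminescence measurement; AUC and Z-AUC summarize the normalized responses.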
Compound,viability (% of control),Potency
O=c1[nH]c2ccccc2n1CCCN1CCC(n2c(=O)[nH]c3cc(Cl)ccc32)CC1,92.2%,
COc1ccc(C(=O)N2CCCC2=O)cc1,108%,
Cn1c(CCCC(=O)O)nc2cc(N(CCCl)CCCl)ccc21,,14.8 µM (active)
CNCC(O)c1ccc(O)cc1 (stereo not drawn),107%,

# Assay: BET inhibitor-based combinations targeting novel dependencies in MECOM-rearranged (r) AML: UCSD-AML1 cell line (AID 2202235); further: nearly all actives have a fitted effect of over 40% in size; further: potency means the concentration at half of the fitted maximal effect;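 on viability (% of control): plate controls were DMSO vehicle wells for no effect and blank wells for full effect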
# Conditions: UCSD-AML1 AML cells viability, CellTiter-Glo, 48 h; series mostly up to 46 µM; viability (% of control): at the top concentration
# Summary of the method: as §1
Compound,viability (% of control),Potency
O=P1(N(CCCl)CCCl)NCCCO1 (stereo not drawn),106%,
O=c1[nH]c2ccccc2n1CCCN1CCC(n2c(=O)[nH]c3cc(Cl)ccc32)CC1,119%,
CC(C)c1cccc(C(C)C)c1O,105%,
CC(=O)c1c(O)c(C)c(O)c(Cc2c(O)c3c(c(C(=O)/C=C/c4ccccc4)c2O)OC(C)(C)C=C3)c1O,,4.17 µM (active)
CCCN1CCO[C@@H]2c3cc(O)ccc3OC[C@H]21,103%,
COc1ccc(C(=O)N2CCCC2=O)cc1,105%,
Cc1cccc(C)c1NC(=O)CN1CCCC1=O,108%,
NCC1(CC(=O)O)CCCCC1,102%,
O=C(O)c1nn(Cc2ccc(Cl)cc2Cl)c2ccccc12,106%,

# Assay: BET inhibitor-based combinations targeting novel dependencies in MECOM-rearranged (r) AML: AML-191 cell line (AID 2202236;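 further: plate controls were vehicle wells for no effect and wells without cells for full effect; nearly all actives have a fitted effect of over 35% in size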)
# Conditions: AML-191 viability, CellTiter-Glo luminescence, 48 h; series mostly up to 46 µM; viability (% of control): at the top concentration
# Summary of the method: (§2)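 Readout: CellTiter-Glo luminescence. Exposure: 48 h, 11 concentrations, 500 cells/well. Metric: AUC and within-line Z-AUC after DMSO/empty-well normalization.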
row,Compound,viability (% of control)
1,O=P1(N(CCCl)CCCl)NCCCO1 (stereo not drawn),107%
2,O=c1[nH]c2ccccc2n1CCCN1CCC(n2c(=O)[nH]c3cc(Cl)ccc32)CC1,99.8%
3,CCCN1CCO[C@@H]2c3cc(O)ccc3OC[C@H]21,98.8%
4,COc1ccc(C(=O)N2CCCC2=O)cc1,120%
5,CNCC(O)c1ccc(O)cc1 (stereo not drawn),116%
6,O=C(O)c1nn(Cc2ccc(Cl)cc2Cl)c2ccccc12,104%

# Assay: BET inhibitor-based combinations targeting novel dependencies in MECOM-rearranged (r) AML: AML-194 cell line (AID 2202237; further: nearly all actives have a fitted effect of over 40% in size; further: potency means the concentration at half of the fitted maximal effect;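 on viability (% of control): plate controls were vehicle wells for no effect and wells without cells for full effect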)
# Conditions: AML-194 (MECOM-r AML) viability, CellTiter-Glo, 48 h; series mostly up to 46 µM; viability (% of control): at the top concentration
# Summary of the method: as §2
Compound,viability (% of control),Potency
O=P1(N(CCCl)CCCl)NCCCO1 (stereo not drawn),111%,
O=c1[nH]c2ccccc2n1CCCN1CCC(n2c(=O)[nH]c3cc(Cl)ccc32)CC1,109%,
CC(=O)c1c(O)c(C)c(O)c(Cc2c(O)c3c(c(C(=O)/C=C/c4ccccc4)c2O)OC(C)(C)C=C3)c1O,78.6%,
CCCN1CCO[C@@H]2c3cc(O)ccc3OC[C@H]21,90.6%,
COc1ccc(C(=O)N2CCCC2=O)cc1,120%,
Cn1c(CCCC(=O)O)nc2cc(N(CCCl)CCCl)ccc21,,20.9 µM (active)
Cc1cccc(C)c1NC(=O)CN1CCCC1=O,118%,
CNCC(O)c1ccc(O)cc1 (stereo not drawn),105%,
O=C(O)c1nn(Cc2ccc(Cl)cc2Cl)c2ccccc12,106%,
